Source: PubChem
GAA inh: alpha-glucosidase (human) inhibition. Potency, µM (doses to about 76.9 µM), for the others: at the top dose activity change, negative = inhibition, most hits filed as inhibitors. purified human GAA, 4-MU-alpha-glucoside fluorescence. hit rate 0.005% among 200,000. AID 1466;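 note: potency is the fitted concentration of half-maximal effect; plate controls were uninhibited enzyme wells for no effect and no-enzyme background for full effect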
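qHTS format, compound range up to 77 uM. Human lysosomal enzyme at 4 nM, 400 uM 4-MU glucoside substrate, pH 5.0, 20 min room temperature; fluorescence after alkaline stop gives activity normalized to controls.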
GAA glycogen: inhibitors or activators of human alpha-glucosidase glycogen cleavage | hit rate 0.38% among 300,000 | Potency, µM (highest dose often 76.4 µM), inactives show at the highest dose activity change, negative = inhibition, hits mostly inhibitors | P10253 | recombinant GAA, glycogen substrate, Amplex Red glucose oxidase fluorescence | AID 2100;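 note: potency is the fitted concentration of half-maximal effect; 0% = full enzyme reaction and -100% = no-enzyme basal signal; the screen sought inhibitors and activators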
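Natural-substrate format: glycogen cleavage by 4 nM human enzyme, glucose read by Amplex Red coupling (Ex 573, Em 610 nm). Normalized to enzyme and no-enzyme controls.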
aGlu spleen mod: inhibits or activates alpha-glucosidase in human spleen homogenate; P10253; human spleen homogenate, 4-MU-alpha-glucoside fluorescence; Potency, µM (highest dose often 79.9 µM), for inactives: at the top dose activity change, negative = inhibition, usual class: inhibitors; hit rate 0.006% among 240,000;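 note: potency is the fitted concentration of half-maximal effect; 0% = enzyme with vehicle and -100% = no enzyme basal signal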
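Enzyme source: human spleen homogenate, 1 ug/well. Buffer 50 mM citric acid/K phosphate pH 5.0, 0.01% Tween-20. 4-MU-alpha-glucoside 1 mM; 37 C x 40 min; NaOH/glycine stop; fluorescence.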
aGal spleen mod: inhibits or activates alpha-galactosidase in human spleen homogenate. P06280. human spleen homogenate, 4MU-alpha-Gal fluorescence, 40 min. Potency, µM (series often up to 80 µM), for the others: at the highest dose activity change, negative = inhibition, actives largely listed as inhibitors. hit rate 0.008% among 240,000. AID 2107;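 note: potency is the fitted concentration of half-maximal effect; 0% = enzyme with vehicle and -100% = no enzyme basal signal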
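Inhibition or activation of alpha-galactosidase in human spleen homogenate is scored by 4-MU fluorescence after 40 min at 37C, pH 5.0, with 1 mM substrate. AC50s come from concentration-response fitted to the Hill equation.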
GLA inh pH 4.5: inhibitors of human alpha-galactosidase A at pH 4.5; purified enzyme, 4-MU-alpha-Gal fluorescence, pH 4.5; activity change, negative = inhibition, % at 105 µM; 230,000 tested, under 10 active; AID 1467;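 note: 0% = full activity with enzyme and -100% = basal without enzyme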
Target sequence (P06280 whole entry, looked up): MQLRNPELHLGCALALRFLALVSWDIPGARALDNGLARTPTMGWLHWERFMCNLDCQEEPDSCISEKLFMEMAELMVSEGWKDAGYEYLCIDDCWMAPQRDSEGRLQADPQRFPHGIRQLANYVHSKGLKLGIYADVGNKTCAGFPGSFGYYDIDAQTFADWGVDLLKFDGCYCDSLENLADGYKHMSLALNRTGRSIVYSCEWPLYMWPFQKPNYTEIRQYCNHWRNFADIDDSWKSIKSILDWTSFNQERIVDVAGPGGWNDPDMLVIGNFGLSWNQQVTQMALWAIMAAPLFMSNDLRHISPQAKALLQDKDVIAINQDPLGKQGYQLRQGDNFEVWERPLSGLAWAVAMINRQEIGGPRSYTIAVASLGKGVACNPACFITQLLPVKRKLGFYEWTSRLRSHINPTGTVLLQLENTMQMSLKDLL
An asterisk follows results filed as active. The sample as a whole holds a higher share of hits than the screen did. Calls come from the whole dose curve; as a rule, active = well fitted curve in the direction sought with a large enough effect; inconclusive = small, poorly fitted or top-dose-only effect, or another doubt; inactive = no such curve, though single readings can be large; an effect the other way counts as inactive or inconclusive.

Screening C=CC(N)=O returned aGlu spleen mod -1% and aGal spleen mod 14%.
For CN1CCN(c2ccc3nccnc3c2)CC1 the results were GAA inh 1%, GAA glycogen 7%, aGlu spleen mod inconclusive, aGal spleen mod 35µM* and GLA inh pH 4.5 8.
Screening O=C1C(Cl)=C(Cl)C(=O)C(Cl)=C1Cl returned aGlu spleen mod -9%, aGal spleen mod -18% and GLA inh pH 4.5 -1.
Screening ClC1=C(Cl)C(Cl)(C2(Cl)C(Cl)=C(Cl)C(Cl)=C2Cl)C(Cl)=C1Cl returned aGlu spleen mod -5% and aGal spleen mod -10%.
For O=C(c1ccccc1)N1CCC2(CC1)OCCO2 the results were GAA inh inconclusive, GAA glycogen -8%, aGlu spleen mod 9%, aGal spleen mod -9% and GLA inh pH 4.5 -3.
For Oc1ccc(/C=N/NP(=S)(c2ccccc2)c2ccccc2)cc1 the results were GAA inh -9%, GAA glycogen -15%, aGlu spleen mod -8%, aGal spleen mod 1% and GLA inh pH 4.5 -11.
Screening O=c1cc(-c2ccc(O)c(O)c2)oc2cc(O)cc(O)c12 returned GAA glycogen 25µM*, aGlu spleen mod -1%, aGal spleen mod inconclusive and GLA inh pH 4.5 -9.
OC[C@@H]1[C@@H](O)[C@H](O)[C@H]2[C@@H](O)CCN21 was read as aGlu spleen mod 28µM* and aGal spleen mod 1%.
O=C(O)C1Sc2[nH]c(=O)sc2C2c3cc(Cl)ccc3OC(=O)C12 (stereo unspecified) was read as GAA inh 6%, GAA glycogen 16µM*, aGlu spleen mod 5%, aGal spleen mod 3% and GLA inh pH 4.5 -3.
Screening CC(C)c1cc2c(c(O)c1O)[C@@]1(C(=O)O)CCCC(C)(C)[C@@H]1CC2 returned aGlu spleen mod -2%, aGal spleen mod 7% and GLA inh pH 4.5 -7.
`O=C(NC1(C(F)(F)F)Oc2ccccc2O1)N1CCC2(CC1)OCCO2` gave GAA inh -5%, GAA glycogen 5.6µM*, aGlu spleen mod -1%, aGal spleen mod 5% and GLA inh pH 4.5 -5.
OCCCc1ccc(O)c(O)c1 was read as GAA glycogen 35µM*, aGlu spleen mod -1%, aGal spleen mod 9% and GLA inh pH 4.5 0.
For Cc1cc2c(C(C)C)c(O)c(O)c(C=O)c2c(O)c1-c1c(C)cc2c(C(C)C)c(O)c(O)c(C=O)c2c1O the results were GAA inh inconclusive, GAA glycogen 8.9µM*, aGlu spleen mod -3%, aGal spleen mod 4% and GLA inh pH 4.5 -4.
For O=[N+]([O-])c1ccc(N2CCCC2)cc1N/N=C1\CN2CCC1CC2 the results were GAA inh -11%, GAA glycogen 9%, aGlu spleen mod -6%, aGal spleen mod -6% and GLA inh pH 4.5 -6.
Screening O=c1c(O)c(-c2ccc(O)c(O)c2)oc2cc(O)cc(O)c12 returned GAA glycogen inconclusive, aGlu spleen mod 1%, aGal spleen mod -19% and GLA inh pH 4.5 -16.
For CCOc1cc(-c2nc3c(C)cccn3c2NCC2CCCO2)ccc1O (stereo unspecified) the results were GAA inh -10%, GAA glycogen 35µM*, aGlu spleen mod -1%, aGal spleen mod 9% and GLA inh pH 4.5 7.
Screening CC(=O)[C@@H]1CC[C@H]2[C@@H]3CC[C@@H]4CC(=O)CC[C@]4(C)[C@H]3CC[C@]12C returned aGlu spleen mod 3% and aGal spleen mod -1%.
Screening CN1CCC(=O)N(CCN=[N+]=[N-])CC1 returned GAA glycogen 50µM*.
Screening CC1CN(O)C2CCc3c(no[n+]3[O-])C12O (stereo unspecified) returned GAA inh 5%, GAA glycogen 8.8µM*, aGlu spleen mod 6%, aGal spleen mod 8% and GLA inh pH 4.5 3.
Screening CCOC(=O)C(SP(=S)(OC)OC)c1ccccc1 (stereo unspecified) returned aGlu spleen mod 5% and aGal spleen mod 11%.
`COc1cc(/C=N/NP(=S)(c2ccccc2)c2ccccc2)ccc1O` gave GAA inh -5%, GAA glycogen 25µM*, aGlu spleen mod -3%, aGal spleen mod -7% and GLA inh pH 4.5 1.
Screening O=C(NC1(C(F)(F)F)Oc2ccc(Cl)cc2O1)N1CCC2(CC1)OCCO2 (stereo unspecified) returned GAA inh 2%, GAA glycogen 8.9µM*, aGlu spleen mod -2%, aGal spleen mod -1% and GLA inh pH 4.5 0.
NC1CCCC[C@H]1N (stereo partly specified) was read as aGlu spleen mod -1% and aGal spleen mod 9%.
`O=C1C2CCN(CC2)[C@@H]1Cc1ccc2ccccc2c1O` gave GAA inh -4%, GAA glycogen 7.9µM*, aGlu spleen mod -4%, aGal spleen mod 3% and GLA inh pH 4.5 5.
For O=C(N/N=C1/CN2CCC1CC2)c1cc2ccccc2cc1O the results were GAA inh -1%, GAA glycogen 35µM*, aGlu spleen mod -1%, aGal spleen mod -12% and GLA inh pH 4.5 6.
Screening CC1CC2(O)c3no[n+]([O-])c3CCC2N1O (stereo unspecified) returned GAA inh -5%, GAA glycogen inconclusive, aGlu spleen mod -12%, aGal spleen mod 0% and GLA inh pH 4.5 -1.
`CCc1nc2ccc(N3CCN(C)CC3)cc2nc1CC` gave GAA inh 3%, GAA glycogen -4%, aGlu spleen mod -22%, aGal spleen mod -5% and GLA inh pH 4.5 -3.
CN1C(=O)[C@]23CC4=CC=C[C@H](O)[C@H]4N2C(=O)[C@@]1(CO)SS3 was read as aGlu spleen mod 3% and aGal spleen mod -2%.
